Data from PubChem BioAssay AID463173 (ICCB-Longwood Screening Facility, Harvard Medical School, 2010).
Screen size: about 52,000 compounds; about 4,300 (8.3%) were called active. No stated cut-off is given here; in the data, active means survival mostly below about 52% (no sharp cut-off); inactive means mostly above about 56%. Shown is part of a subset that was picked to be rich in actives.

test system: DeltatarO mutant; assay: S. aureus survival, RN4220 and DeltatarO strains – OD600, teichoic acid synthesis inhibitors, primary screen (AID 463173); settings: S. aureus RN4220 wild type/DeltatarO growth, OD600, 18 h, hits give low values, screened at 18.75 µg/mL (by protocol)

| SMILES | survival |
| --- | --- |
| COc1ccc(S(=O)(=O)c2c(O)c3ccc(C(=O)NCc4ccc(F)cc4)cc3[nH]c2=O)cc1 | 108% (inactive) |
| CCOCN(C(=O)Cn1c(C(C)O)nc2ccccc21)c1c(C)cccc1CC (configuration not stated) | 83% (inactive) |
| Cc1ccc(C(=O)NCC(c2cccs2)S(=O)(=O)c2cccs2)cc1C (configuration not stated) | 78% (inactive) |
| Cc1cc2ncn(S(=O)(=O)c3ccc(S(N)(=O)=O)cc3)c2cc1C | 84% (inactive) |
| COc1ccc(-n2c3c(cc(-c4nc(-c5ccc(Cl)cc5)cs4)c2=O)C(=O)CC(C)(C)C3)cc1 | 140% (inactive) |
| Cc1ccc(S(=O)(=O)c2nc(S(=O)(=O)c3ccc(C)cc3)c(NCCCOC(C)C)s2)cc1 | 75% (inactive) |
| Cc1cccc2c(=O)cc(CSc3ccccc3NC(=O)c3cccc(Br)c3)[nH]c12 | 86% (inactive) |
| CC(C)c1ccc(CN(C(=O)c2cc3ccccc3oc2=O)C2CCS(=O)(=O)C2)cc1 (configuration not stated) | 51% (inactive) |
| O=C(CCCN1C(=O)C(c2ccccc2)Oc2cccnc21)Nc1ccccc1C(F)(F)F (configuration not stated) | 100% (inactive) |
| Cc1cccc2cc(CN(Cc3ccco3)C(=O)N3CCOCC3)c(Cl)nc12 | 85% (inactive) |
| COc1cccc(C(=O)N(Cc2nc(-c3ccc(Cl)cc3)no2)C(C)C)c1OC | 66% (inactive) |
| COc1cc(C)ccc1OCCSc1nnc(-c2ccc(C)cc2)o1 | 55% (inactive) |
| COc1ccc(N(C(=O)Cn2nnc3ccccc32)C(C(=O)NCC2CCCO2)c2sccc2C)cc1 (configuration not stated) | 94% (inactive) |
| COc1ccc(-c2cc(C(F)(F)F)nc(SCC(=O)NCCc3ccc(OC)c(OC)c3)n2)cc1 | 59% (inactive) |
| CCOc1ccc(NC(=O)c2nc(S(=O)(=O)Cc3ccccc3F)ncc2Cl)cc1 | 11% (active) |
| COc1ccc(NC(=O)CC2C(=O)N(c3ccccc3)C(=O)N2CCc2sccc2C)cc1 (configuration not stated) | 65% (inactive) |
| O=S(=O)(c1ccc(Br)cc1)c1nc(-c2cccs2)oc1SCc1ccccc1F | 66% (inactive) |
| Cc1ccc2c(=O)cc(C(=O)Nc3ccc(S(=O)(=O)N4CCCC(C)C4)cc3)oc2c1C (configuration not stated) | 51% (active) |
| COc1ccc(OC)c(CC2C(=O)Nc3ccc(Br)cc32)c1 (configuration not stated) | 72% (inactive) |
| CCN1CCN(Cc2nc3cc(NC(=O)c4cc(OC)c(OC)c(OC)c4)ccc3n2CC)CC1 | 84% (inactive) |
| Cc1cc(C)cc(Nc2cc(C(=O)NCc3ccccc3)c3ccccc3n2)c1 | 113% (inactive) |
| CCOc1ccc(-n2c(=O)c3c(C)c(C)sc3n(Cc3c(F)cccc3Cl)c2=O)cc1 | 96% (inactive) |
| O=C(CN1C(=O)CCc2cc(S(=O)(=O)N3CCOCC3)ccc21)NCc1ccc(F)cc1 | 93% (inactive) |

| SMILES | survival |
| --- | --- |
| COc1cccc(NC(=O)C2CCCN2S(=O)(=O)c2ccc3c(c2)n(C)c(=O)c(=O)n3C)c1 (configuration not stated) | 87% (inactive) |
| Cc1ccccc1Cn1nnc2sc3c(c2c1=O)CCCC3 | -1% (active) |
| CNC(=O)c1c[nH]c2ccc(S(=O)(=O)Nc3cccc(Cl)c3C)cc2c1=O | 91% (inactive) |
| CCOc1ccc(CNC(=O)CCCn2c(=O)c3cccn3c3ccc(F)cc32)cc1 | 41% (active) |
| Cc1ccc2c(c1)sc1nc(=O)n(-c3ccc(Cl)c(Cl)c3)c(=O)n12 | -6% (active) |
| O=C(OCc1ccccc1)c1ccc(-c2nnn(Cc3ccccc3F)n2)cc1 | 98% (inactive) |
| CCOC(=O)c1cc(OC(=O)c2cc(OC)cc(OC)c2)n(-c2ccccc2)n1 | 62% (inactive) |
| CC(C)(C)OC(=O)N1CCC(c2nnc(SCc3ccccc3Cl)o2)CC1 | -1% (active) |
| Cc1ccc(NC(=O)c2c(C)oc3nc(C)nc(N4CCCC4)c23)c(C)c1 | 70% (inactive) |
| Cn1c(=O)c2ccccc2n2c(CCC(=O)N3CCN(c4cccc(Cl)c4)CC3)nnc12 | 82% (inactive) |
| Cc1cccc2sc(N(Cc3cccnc3)C(=O)CCc3ccccc3)nc12 | 117% (inactive) |
| CCOc1ccc(NC(=O)CSc2c3c(nc4ccccc24)CCCC3)cc1 | 88% (inactive) |
| COc1ccc(-n2c(SCCC(C)C)nc3sc4c(c3c2=O)CC(C(C)C)OC4)cc1 (configuration not stated) | 30% (active) |
| CC(C)(C)c1ccc(C(=O)NC2CCSC2=O)cc1 (configuration not stated) | 92% (inactive) |
| CCc1ccccc1NC(=O)Nc1ccc2c(c1)N(CC)C(=O)c1ccccc1S2 | 41% (active) |
| COc1ccc(-c2ccc(CCC(=O)O)n2-c2ccc(Cl)cc2C)cc1 | 47% (active) |
| Cc1ccc(-c2nnc(Nc3cccc(O)c3)c3ccccc23)cc1S(=O)(=O)NCC1CCCO1 (configuration not stated) | 74% (inactive) |
| CCN(Cc1ccccc1)C(=O)CCc1c(C)nc2c(c(C)nn2-c2ccc(C)c(C)c2)c1C | 95% (inactive) |
| COc1ccccc1Cc1nc2ccccc2nc1SCC(=O)Nc1cc(Cl)ccc1OC | 73% (inactive) |
| CC(Oc1ccc(F)cc1)C(=O)N1CCC(c2nc3ccccc3s2)CC1 (configuration not stated) | 58% (inactive) |
| CCC1CN(C(=O)N2CCC(C(=O)NCCc3ccc(OC)c(OC)c3)CC2)c2ccccc2O1 (configuration not stated) | 74% (inactive) |
| CC(C(=O)Nc1cc(C(F)(F)F)ccc1Cl)n1nnc2sc3c(c2c1=O)CCCC3 (configuration not stated) | 53% (active) |
| CCCCOC(=O)c1ccc(NC(=O)c2sc3nc(C)cc(C)c3c2N)cc1 | 65% (inactive) |

| SMILES | survival |
| --- | --- |
| CCn1c(=O)c2cc(C(=O)NCc3cc(OC)ccc3OC)sc2c2ccccc21 | 54% (active) |
| CN(C)C(=O)c1ccc2c(c1)N(CC(=O)NCc1ccc(F)cc1)C(=O)C1CCCCN21 (configuration not stated) | 74% (inactive) |
| CCOC(=O)c1ccc(NC(=O)CSc2nc3ccccc3c(=O)n2CCC(=O)NC2CCCCC2)cc1 | 91% (inactive) |
| CCOc1ccccc1NC(=O)CSc1ncc(S(=O)(=O)c2ccc(C)c(C)c2)c(N)n1 | 99% (inactive) |
| CCc1ccc(CN(Cc2ccco2)C(=O)c2cc(-c3ccc(Cl)cc3)on2)cc1 | 75% (inactive) |
| Cc1ccc(C)c(CN2C(=O)c3ccccc3S(=O)(=O)c3ccc(C(=O)Nc4ccccc4C(F)(F)F)cc32)c1 | 84% (inactive) |
| Cc1cccc(-c2nc(S(=O)(=O)c3ccccc3)c(N3CCN(c4ccccc4)CC3)o2)c1 | 112% (inactive) |
| O=C(NCc1ccc(F)cc1)c1ccc2c(c1)N(Cc1c(F)cccc1Cl)C(=O)CS2 | 40% (active) |
| CCn1cc(C(=O)NCCCOC)c(=O)c2cc(S(=O)(=O)N3CCc4ccccc4C3)ccc21 | 92% (inactive) |
| CCC1CCCCN1C(=O)Cn1c(=O)n(CC2CCC(C(=O)NC)CC2)c(=O)c2sccc21 (configuration not stated) | 102% (inactive) |
| CCCN(CCC)C(=O)Cn1c(=O)n(-c2cccc(C)c2)c(=O)c2c1c1cc(OC)ccc1n2C | 64% (inactive) |
| COc1ccc(C2=Nn3c(nc4sc(C(=O)Nc5cccc(C)c5)c(C)c4c3=O)SC2)cc1 | 105% (inactive) |
| COc1ccc2ncc3c(-c4ccccc4)nn(-c4ccc(C)c(C)c4)c3c2c1 | 18% (active) |
| C=Cc1ccc(CSc2nc(-c3ccc(Cl)cc3)nc3c2Cc2c(CO)cnc(C)c2O3)cc1 | 70% (inactive) |
| COc1cc2c(-c3ccccc3O)nc3c(c(C)nn3-c3ccccc3)c2cc1OC | 68% (inactive) |
| CCc1ccc(NCc2cc3ccc(OC)cc3n(CC(=O)Nc3ccc(F)cc3F)c2=O)cc1 | 79% (inactive) |
| NC(=O)c1cc(S(=O)(=O)NCC2CCC(C(=O)Nc3ccc(Cl)cc3)CC2)cs1 (configuration not stated) | 66% (inactive) |
| Cc1cccc(NC(=O)N2CCc3c(sc4c3CCCC4)C2c2ccc(F)cc2)c1 (configuration not stated) | 37% (active) |
| CCCNC(=O)c1ccc(Cn2c(SCC(=O)NC(C)C)nc3ccccc3c2=O)cc1 | 102% (inactive) |
| CCOC(=O)c1cc2c(=O)n3ccccc3nc2n(CCCOC)c1=NC(=O)c1c(-c2c(F)cccc2Cl)noc1C | 54% (inactive) |
| O=C(NCC(c1cccnc1)N1CCc2ccccc21)c1ccc(Cl)cc1 (configuration not stated) | 52% (inactive) |
| CC(=O)Nc1ccc(NS(=O)(=O)c2c(C(=O)N3CCC(C)CC3)c(C)n(C)c2C)cc1 | 20% (active) |
| Cc1ccc2c(Sc3ccc(Cl)cc3)c(C(=O)N3CCC(C)CC3)[nH]c2c1 | 69% (inactive) |

| SMILES | survival |
| --- | --- |
| CC1CCCCN1C(=O)CN1CCSc2ccccc21 (configuration not stated) | 74% (inactive) |
| O=C(COc1ccccc1)Nc1ccc(C(=O)OCc2cc(=O)n3nc(C4CC4)sc3n2)cc1 | 76% (inactive) |
| Cn1c(SCc2ccccc2F)nc2c([nH]c3ccccc32)c1=O | 97% (inactive) |
| COc1ccc(-c2nc3ccccc3n3c(-c4ccc(OC)cc4)c4c(=O)n(C)c(=O)n(C)c4c23)cc1 | 84% (inactive) |
| Cc1ccc(CSc2ncc(Cl)c(C(=O)Oc3ccc(F)cc3)n2)cc1 | 77% (inactive) |
| O=C(c1cn(CC(=O)N2CCOCC2)c2ccccc12)C1CC1 | 90% (inactive) |
| O=C(Cn1c(=O)n(-c2cccc(Cl)c2)c(=O)c2sc3ccccc3c21)NC1CCCCC1 | 127% (inactive) |
| O=C(c1ccc(F)cc1)n1nc(-c2ccccc2)nc1NCc1ccc(F)cc1 | 30% (active) |
| NC(=O)Cn1c(-c2nonc2N)nc2ccccc21 | 62% (active) |
| COc1ccc(C2=C(N3CCN(c4cc(Cl)ccc4C)CC3)c3ccccc3C2=O)cc1 | 95% (inactive) |
| Cc1ccc2occ(CC(=O)Nc3ccc(S(=O)(=O)N4CCC(C)CC4)cc3)c2c1 | 55% (active) |
| O=C(NCCCN1CCN(c2ccccc2)CC1)c1ccc2nc(Cc3ccccc3)oc2c1 | 92% (inactive) |
| COc1ccc(N2CCN(C(=O)NCc3noc4ccccc34)CC2)cc1 | 42% (inactive) |
| COc1cccc(CNC(=O)CCc2c(C)nn(-c3ccc(N4CCOCC4)nn3)c2C)c1 | 100% (inactive) |
| CCc1nnc2c(N3CCN(c4cccc(C(F)(F)F)c4)CC3)nc3ccccc3n12 | 108% (inactive) |
| Cc1nn(-c2ccccc2)c2sc(C(=O)Nc3cccc(Cl)c3)cc12 | 2% (active) |
| O=C(CSc1oc(-c2ccc(F)cc2)nc1S(=O)(=O)c1ccccc1)c1ccc(Cl)cc1 | 55% (inactive) |
| Cc1cccc(C)c1-n1ncc(C(=O)NCCCN2CCC(C)CC2)c1C1CCN(C(=O)OC(C)(C)C)CC1 | 91% (inactive) |
| Cc1ccc(C(=O)Nc2cccc(C(=O)OCc3cc(=O)n4nc(C5CC5)sc4n3)c2)cc1 | 81% (inactive) |
| CCOC(=O)C1CCN(S(=O)(=O)c2cc3c4c(c2)C(C)C(=O)N4CCC3)CC1 (configuration not stated) | 98% (inactive) |
| CCN(CC)C(=O)c1ccccc1NC(=O)c1ccccc1 | 92% (inactive) |
| COc1ccc(-c2cc(=O)oc3c4c(ccc23)OCN(Cc2ccccc2)C4)cc1 | 82% (inactive) |
| COc1cccc(C(=O)NCC(=O)OCc2cc(=O)n3nc(C)sc3n2)c1 | 116% (inactive) |
